Most compounds without a hit are left out; they make up all but 0.9% or so of the library.
LMNA splice mod: changes lamin A minigene splicing in HeLa cells; AID 1487; Potency, µM (doses to about 46.1 µM), for the others: top-dose ratio change, negative = inhibition, usual class: inhibitors; HeLa LMNA splicing GFP/RFP minigene ratio, 48 h; 200,000 tested, 0.01% active; active = well fitted inhibition curve with a large enough effect in the signal ratio, with a control signal flat, not every such curve was filed as active; inconclusive = small, poorly fitted or top-dose-only effect, or effect the other way, or a change in a side signal; the % refers to the signal ratio
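Read-out is the ratio of GFP to DsRed2 object intensity, acquired by 488 nm laser-scanning cytometry on HeLa lamin A-EGFP minigene reporter cells. Compound incubation 48 hrs at 37 °C in Opti-MEM with 2% FBS; DMSO 0.5% final.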
RECQ1 inh-1: inhibitors of human RECQ1 DNA helicase; P46063; RECQ1 DNA unwinding, red fluorescence kinetic read; Potency, µM (highest dose often 57.3 µM), inactives show at the highest dose activity, negative = inhibition, most hits filed as inhibitors; 240,000 tested, 0.54% active;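 note: plate controls were vehicle for no effect and no enzyme for full effect; nearly all actives have a fitted effect of over 30% in size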
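50 nM RECQ1T1 preincubated 15 min with compound in Tris pH 8.0 buffer with MgCl2, DTT, Tween-20 and 2.5 ug/ml poly(dI-dC); started with 200 nM TAMRA/BHQ-2 forked duplex and 2 mM ATP. Unwinding read as fluorescence (525/598 nm), two reads 2 h apart.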
APE1 inh: inhibitors of human APE1 endonuclease. P27695. recombinant APE1, TAMRA/BHQ-2 abasic DNA cleavage fluorescence. Potency, µM (highest dose often 65.8 µM), inactives show top-dose activity change, negative = inhibition, usual class: inhibitors. 350,000 tested, 0.35% active. AID 2517;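 note: plate controls were vehicle for no effect and reference inhibitor for full effect; nearly all actives have a fitted effect of over 55% in size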
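Compound pre-exposure to 0.75 nM APE1, 15 min at ambient temperature. Reaction initiated with 50 nM TAMRA/BHQ-2 THF substrate, read immediately in kinetic mode, 525 nm excitation, 598 nm emission.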
TDP1 block: blocks human tyrosyl-DNA phosphodiesterase 1; recombinant TDP1, AlphaScreen DNA substrate cleavage; Potency, µM (doses to about 130 µM), without a hit: at the highest dose activity change, negative = inhibition, actives largely listed as inhibitors; AID 485290; 350,000 tested, 0.28% active; note: nearly all actives have a fitted effect of over 40% in size
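Recombinant human Tdp1 (E. coli-expressed, 1 nM final) preincubated with compounds 15 min at room temperature, then 5'-biotin/3'-phosphotyrosine-FITC DNA substrate (15 nM final) added for 5 min. AlphaScreen beads (10 ug/ml final) added 10 min; cleavage lowers signal.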
BLM inh: blocks DNA unwinding by human BLM helicase. AID 2528. recombinant BLM DNA unwinding, fluorescence dequenching. Potency, µM (titrated, usually from 56.1 µM), inactives show top-dose activity change, negative = inhibition, most hits filed as inhibitors. P54132. 350,000 tested, 0.2% active;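 note: plate controls were vehicle for no effect and no enzyme for full effect; nearly all actives have a fitted effect of over 35% in size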
GCN5L2 inh: GCN5L2 (KAT2A) acetyltransferase inhibition; Q92830; GCN5L2 HAT assay, ThioGlo1 CoA-SH fluorescence; Potency, µM (titrated, usually from 58.9 µM), for inactives: at the top dose activity change, negative = inhibition, usual class: inhibitors; 390,000 tested, 0.21% active; AID 504327
Target sequence (Q92830 whole entry, looked up): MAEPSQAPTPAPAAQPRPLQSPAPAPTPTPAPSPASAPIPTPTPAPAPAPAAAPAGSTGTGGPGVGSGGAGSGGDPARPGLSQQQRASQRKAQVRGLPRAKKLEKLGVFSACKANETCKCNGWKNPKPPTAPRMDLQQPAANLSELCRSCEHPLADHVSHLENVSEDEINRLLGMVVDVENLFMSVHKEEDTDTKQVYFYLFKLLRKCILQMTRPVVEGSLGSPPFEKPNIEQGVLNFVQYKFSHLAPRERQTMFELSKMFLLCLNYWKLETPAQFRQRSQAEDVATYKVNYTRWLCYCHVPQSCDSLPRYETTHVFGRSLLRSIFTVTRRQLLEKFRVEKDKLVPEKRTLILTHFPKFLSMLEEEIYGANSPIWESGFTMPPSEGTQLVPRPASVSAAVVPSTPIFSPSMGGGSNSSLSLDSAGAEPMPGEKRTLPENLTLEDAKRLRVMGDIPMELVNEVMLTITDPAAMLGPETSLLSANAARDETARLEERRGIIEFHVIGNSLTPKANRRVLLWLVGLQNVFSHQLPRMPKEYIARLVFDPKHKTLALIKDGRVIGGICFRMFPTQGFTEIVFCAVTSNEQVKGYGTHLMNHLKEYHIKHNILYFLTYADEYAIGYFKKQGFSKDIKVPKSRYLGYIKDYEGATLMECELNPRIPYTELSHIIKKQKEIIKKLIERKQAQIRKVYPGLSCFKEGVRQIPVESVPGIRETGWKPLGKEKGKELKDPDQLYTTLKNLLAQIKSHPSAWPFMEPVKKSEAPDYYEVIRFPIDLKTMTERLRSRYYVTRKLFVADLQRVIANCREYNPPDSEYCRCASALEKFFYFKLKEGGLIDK
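qHTS, 1536-well. 20nM enzyme, pH 7.5 HEPES/EDTA/Tween-20 buffer; 15 min compound preinc., RT. Start: 75uM H3(1-25), 70uM AcCoA, 50uM ThioGlo1. Read Ex340/Em540 at t=0 (autofluorescence flag) and t=20 min.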
RECQ1 inh conf: confirmation of human RECQ1 helicase inhibitors | 610 tested, 28% active | AID 2708 | Potency, µM (highest dose often 229 µM), inactives show at the top dose activity change, negative = inhibition, most hits filed as inhibitors | RECQ1 helicase DNA unwinding, fluorescence | shares compounds with RECQ1 inh-1; note: nearly all actives have a fitted effect of over 45% in size
RECQ1 ADP FP: displaces ADP in a fluorescence polarization counter-screen for RECQ1 hits; AID 2711; ADP fluorescence polarization displacement counterscreen; shares compounds with RECQ1 inh-1; 530 tested, 27% active; Potency, µM (titrated, usually from 228 µM), without a hit: top-dose activity change, negative = inhibition, hits mostly inhibitors; note: nearly all actives have a fitted effect of over 45% in size
RECQ1 inh-2: blocks human RECQ1 DNA unwinding. AID 504841. shares compounds with RECQ1 inh-1. 1,100 tested, 15% active. Potency, µM (highest dose often 119 µM), inactives show at the top dose activity, negative = inhibition, most hits filed as inhibitors. recombinant RECQ1 DNA unwinding, red fluorescence; note: nearly all actives have a fitted effect of over 50% in size
* hit, by the source's call; [ ] = remark or other dose. Unless noted, calls come from the whole dose curve; as a rule, active = well fitted curve in the direction sought with a large enough effect; inconclusive = small, poorly fitted or top-dose-only effect, or another doubt; inactive = no such curve, though single readings can be large; an effect the other way counts as inactive or inconclusive. Unless noted, % is set by controls: 0 for no effect and ±100 for the full control effect; potency is the fitted concentration of half-maximal effect.

What do the screens show for `CC1OC(OCC2OC(Oc3cc(O)c4c(c3)OC(c3ccc(O)cc3)CC4=O)C(O)C(O)C2O)C(O)C(O)C1O` (configuration not stated)?
RECQ1 inh-1: -20%; APE1 inh: 14%; TDP1 block: 4%; BLM inh: 1%; GCN5L2 inh: -10%

Results for CCOC(=O)c1nn(-c2ccc(OC)cc2)c(=O)c2c(NC(=O)Cc3ccccc3)scc12 ?
TDP1 block: -1%

How did O=C(CN1CCN(c2ccc(O)cc2)CC1)Nc1ccc2c(c1)OCCO2 do in these assays?
RECQ1 inh-1: inconclusive; APE1 inh: inconclusive; TDP1 block: 1%; BLM inh: -3%; GCN5L2 inh: 1%; RECQ1 inh-2: -11%

What do the screens show for `C/C1=C\[C@@H](O)C(C(C)C)C(OC(=O)c2ccc(O)cc2)C/C(C)=C/CC1` (some centres not stated)?
RECQ1 inh-1: -23%; APE1 inh: inconclusive; TDP1 block: 8%; BLM inh: -11%; GCN5L2 inh: -6%

What do the screens show for `CCOC(=O)C1OC1C(=O)NC(CC(C)C)C(=O)NCCC(C)C` (configuration not stated)?
RECQ1 inh-1: 10%; APE1 inh: 3%; TDP1 block: 6%; GCN5L2 inh: -14%

Results for COCCNC(=O)c1onc(CSc2cc(C)cc(C)c2)c1C(=O)O ?
LMNA splice mod: 11%[0.0737 µM]; RECQ1 inh-1: inactive; APE1 inh: 1%; TDP1 block: 4%; BLM inh: -3%; GCN5L2 inh: -5%; RECQ1 inh conf: 0%; RECQ1 ADP FP: 1%

Results for O=[N+]([O-])c1cccc2c(S(=O)(=O)N3CCCCC3)cccc12 ?
APE1 inh: 45%; TDP1 block: 5%; BLM inh: -10%; GCN5L2 inh: -13%

What do the screens show for `O=C1C(Cl)=C(N2CCC(C(=O)O)CC2)C(=O)c2ccccc21`?
RECQ1 inh-1: 22µM*; APE1 inh: inconclusive; TDP1 block: -5%; BLM inh: -30%; GCN5L2 inh: inconclusive; RECQ1 inh-2: 35µM*

How did O=S(=O)(c1ccsc1)N1CCN(c2nc(-c3cccs3)nc3ccccc23)CC1 do in these assays?
TDP1 block: -5%

What do the screens show for `COc1ccccc1CNc1nc(-c2ccc3c(c2)OCO3)nc2ccccc12`?
LMNA splice mod: inconclusive; RECQ1 inh-1: inconclusive; APE1 inh: 7%; BLM inh: -17%; GCN5L2 inh: -17%; RECQ1 inh-2: -13%

How did CC(=O)Nc1ccc(S(=O)(=O)NCc2ccc3c(c2)cc(C)n3C)cc1 do in these assays?
LMNA splice mod: -12%; RECQ1 inh-1: 32µM*; APE1 inh: -8%; TDP1 block: 4%; BLM inh: -24%; GCN5L2 inh: -20%; RECQ1 inh-2: 50µM*
